Data reported in PubChem BioAssay (NCI).
About 83,000 compounds went through this panel and 20% of them were active in at least one assay; those are over-represented in the sample as a whole.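 The test compound was applied at a single concentration to cells in 96-well plates for 48 hours, and percent growth was recorded.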 Values without a mark were called inactive. Calls of active or inactive are those of the source. Rule for the calls: active = growth percent below 10; inactive = the rest.

system: UO-31 renal; assay: NCI-60 one-dose screen, 48 h (100 = growth as untreated, 0 = no growth, -100 = all killed); details: 10 µM unless noted

Row | SMILES | growth
1 | CC1CCN(C(=O)OCc2nc3nc(Cl)nc(N4CCOCC4)c3[nH]2)CC1 | -100% (active)
2 | COc1cc(C2CC(c3cccc(Nc4ccncc4)c3)=NN2c2cc(Cl)cc(Cl)c2)cc(OC)c1OC (stereo not drawn) | 28.4%
3 | COC(=O)Nc1ccc(NC(=O)OC)cc1 | 87.6%
4 | COc1ccc(C(=O)c2cc3c(N)c(C(=O)Nc4cccc(Cl)c4C)sc3nc2C)cc1 | 21.7%
5 | COc1ccc(-c2nc(SC)nc(N3CCOCC3)c2C#N)cc1 | 67.4%
6 | CC(=O)NCCCS(=O)(=O)O | 83.9%
7 | Cn1c(COC(=O)NCCN2CCOCC2)nc2c(N3CCOCC3)nc(-c3ccccc3)nc21 | -100% (active)
8 | CC(C)Sc1nc(NN)c(C#N)c(-c2ccccc2)n1 | 75.9%
9 | COc1ccc(-c2nc(SCC(C)C)nc(N/N=C(/C)c3ccc(OC)c(OC)c3)c2C#N)cc1 | 54.4%
10 | COc1cc2nnn3c4ncccc4c(N=O)c3c2cc1OC | -6.2% (active)
11 | COc1ccccc1-c1c(-c2ccc(Cl)cc2)c2cc3c(cc2[nH]c1=O)OCCO3 | 61.9%
12 | O=S(=O)(NCCNc1nccc(-c2c(-c3ccc(F)c(O)c3)nc3sccn23)n1)c1ccccc1 | 49.9%
13 | CC(C)(O)C1CCCN1C(=O)c1ccccc1I (stereo not drawn) | 82.7%
14 | O=C(OCc1nc2nc(Cl)nc(N3CCOCC3)c2[nH]1)n1ccnc1 | -81% (active)
15 | Cc1c([N+](=O)[O-])cc(C(C)(C)C)cc1[N+](=O)[O-] | 98.7%
16 | O=C(N/N=C/c1ccc(F)cc1)c1ccccc1Nc1cccc(C(F)(F)F)c1 | 94.1%
17 | COc1cccc(/C=C2\COc3ccc(-c4ccccc4)cc3C2=O)c1 | -38.1% (active)
18 | CN1CCN(c2cc(F)c(NC3=C(Cl)C(=O)c4ncccc4C3=O)c(F)c2)CC1 | -100% (active)
19 | Cc1cc(NC(=O)c2cnc(N3CCN(CCOCCOCCOCCOCCC(=O)N[C@H](C(=O)N4C[C@H](O)C[C@H]4C(=O)N[C@@H](C)c4ccc(-c5scnc5C)cc4)C(C)(C)C)CC3)cn2)c2ncccc2c1 | 75.8%
20 | COc1ccc(-c2ncc(-c3ccccc3)[nH]2)cc1OC | 109%
21 | O=C(CN1CCOCC1)Nc1ccc2ncnc(Nc3ccc(Oc4cccc(F)c4)c(Cl)c3)c2c1 | 31.6%
22 | O=C1Nc2c(ccc(Cl)c2Cl)/C1=C/c1ccc(F)cc1 | 71.9%
23 | COc1ccc(-c2nc(N/N=C/c3c[nH]c4ccccc34)nc(N3CCOCC3)c2C#N)cc1 | 63.7%
